Experimental data as given in ChEMBL document CHEMBL4513216, “Probing the Open Global Health Chemical Diversity Library for Multistage-Active Starting Points for Next-Generation Antimalarials” (ACS Infect Dis, 2020).
The whole screen tested about 68,000 compounds, of which about 2,700 (4%) showed an effect of 50% or more. For the sample, strong results were picked, then their nearest neighbours and some compounds at random.

tested on: Plasmodium berghei; experiment: Screen against P. berghei liver stage (PbLuc), transformed with Luciferase, at 2uM; type: functional, HepG2; details: tested at 2 uM

Compound	INHIBITION [%]
CC(C)NC(=O)N1CCC2(CCC(=O)N2CCN(C)C)CC1	16.12
CCS(=O)(=O)N1CCN(C)c2ncccc2C1	4.07
N#CCCn1nc(C(F)(F)F)c2c1CCCC2	17.01
Cc1ccccc1CC(C)NC(=O)Nc1cnn(CC(N)=O)c1 (stereo unspecified)	81.1
Cc1nn(C)c(C)c1C1CCCN1Cc1nc(C2CC2)no1 (stereo unspecified)	-38.96
N#Cc1ccnc(N2CCC(c3nccn3Cc3cscn3)CC2)c1	45.58
CCN(CCO)C(=O)C1CCC(=O)N(Cc2cccc(OC)c2)C1 (stereo unspecified)	53.61
CCNC(=O)c1cn(C(C)(C)C)c2ncccc12	40.4
CC(C)(CN)NS(=O)(=O)c1cccc(F)c1F	-6.69
CCn1cnnc1CNC(=O)N(C)Cc1ccc(F)c(F)c1	-2.9
Cc1c(C2=NS(=O)(=O)N(C)C(C(=O)Nc3ccc(Br)cc3)=C2)cnn1C	22.84
Cc1cc(C)c(CNC(=O)C(C)Oc2ccccc2C#N)c(=O)[nH]1 (stereo unspecified)	35.43
O=C1CCC(C(=O)N(Cc2ccsc2)CC2CCCO2)=NN1 (stereo unspecified)	50.59
O=C(O)c1csc(S(=O)(=O)Nc2cccc(OC(F)F)c2)c1	-56.15
CNc1ccc(Cl)cc1C(=O)N1CCC(Cn2cc(CN)nn2)CC1	3.72
O=C(c1nc(Cc2c[nH]c3ccccc23)no1)N1CCOCC1	-33.88
CCC(=O)NCc1cc(Br)c(OC)c(OC)c1	-11.19
CN(C)c1ccc(CNCc2cnc(N3CCOCC3)nc2)cn1	-160.54
CC(Cc1ccccc1Cl)NC(=O)Nc1cnn(CC(N)=O)c1 (stereo unspecified)	-7.81
CCN(C(=O)c1cccc2c1OCO2)c1ccccc1	-0.15
COc1ccc(CC(=O)N2CCCC(Cn3cc(CN)nn3)C2)cc1 (stereo unspecified)	12.43
Cc1ncc(C(=O)NC2CCN(CCOc3ccc(Br)cc3)CC2)s1	60.13

Compound	INHIBITION [%]
CS(=O)(=O)c1cnc(N2CCCC2)nc1C1CCN(C(=O)C2CC2)CC1	-44.33
COCC(Nc1ncnc2sc(C(=O)O)c(C)c12)c1ccnn1C (stereo unspecified)	-1.87
c1ccc(N2CCCC3(COCCN(c4nccs4)C3)C2)nc1 (stereo unspecified)	-29.98
CN1Cc2c(C(=O)NC3CCCCC3)ncn2-c2ccccc2S1(=O)=O	-2.38
CCc1oc(C(=O)NC(C)c2ncn[nH]2)cc1CN1CCCC1 (stereo unspecified)	38.24
Cc1nnc(CN2C[C@H](NC(=O)C3CCOCC3)[C@@H](C(C)C)C2)s1	-29.43
COCCC(=O)NCC1COc2cc(OC)ccc2C1 (stereo unspecified)	-26.75
O=C(Cc1c[nH]c2ccccc12)N1CCC(Nc2ccccc2)CC1	-0.6
CC(C)NC(=O)C1CN(C(=O)N(C)C)CC12CCOCC2 (stereo unspecified)	58.87
Cc1ccc(C(=O)N2CCC3(CCN3c3ncccn3)C2)cn1 (stereo unspecified)	-55.08
N#Cc1cccc(N2CCCC3(CN(C(=O)NC4CC4)CCO3)C2)c1 (stereo unspecified)	6.36
CN(Cc1nnc(C2CC2)n1C)C1CCN(CCc2ccncc2)C1 (stereo unspecified)	-0.45
O=C([C@H]1C[C@H]2OCC[C@H]2N(CC2CC2)C1)N1CCCCO1	-11.4
CC(C)CC(C)N(C)C(=O)CCn1cccn1 (stereo unspecified)	62.51
Cc1ccc(NC(=O)CS(=O)(=O)NC2CCC(C)CC2)nc1 (stereo unspecified)	59.03
CCc1nnsc1C(=O)NC1CCN(CCOc2ccc(Br)cc2)CC1	62.51
CC(C)c1nc(C2CCCN2CC(=O)N2CCc3ccccc32)no1 (stereo unspecified)	30.91
COCCCN1C(=O)CC(N2CCN(c3ccc(F)cc3)CC2)C1=O (stereo unspecified)	1.37
CN(Cc1nnc(C2CC2)n1C)C1CCN(CCc2ccccc2)C1 (stereo unspecified)	-11.31
CCOCC(=O)Nc1cccc(Oc2ccccn2)c1	67.68
O=C(C1CNCCO1)N1CCCC(c2ccccc2)(c2ccccc2)C1 (stereo unspecified)	42.2
CC(c1cccc(O)c1)N(C)S(N)(=O)=O (stereo unspecified)	-21.47

Compound	INHIBITION [%]
Cc1ccc([C@]2(O)CC[C@H]3CN(Cc4cc(C)c(O)c(C)c4)C[C@H]32)nc1	13.65
Cc1ccc(C)c(OCc2cc(C(=O)N(C)Cc3cnn(C)c3)no2)c1	28.17
CN1CCCN(C(=O)c2cc(CN(C)CCc3ccccc3)on2)CC1	5.28
CC(C)(C)c1nnc(CN2CCCC2Cn2cncn2)o1 (stereo unspecified)	-13.06
O=C(Cn1cccnc1=O)NCCc1ccc2c(c1)OCCO2	0.9
CNC(=O)Nc1cc(-c2ccccc2C)nn1CCO	-3.51
COc1cccc(CN2CCc3nc(C(=O)NCC(C)C)sc3CC2)c1	-4.19
Cc1cc(CN(C)C(=O)CN2CCCCCC2=O)no1	33.35
NC1CCc2nc(-c3cccnc3)nc(Nc3ccc(F)cc3)c2C1 (stereo unspecified)	-13.75
CCN(Cc1nnsc1Cl)C(C)c1ccc(C#N)cc1 (stereo unspecified)	56.49
CC(C)Nc1cc(-c2c[nH]nc2C2CCN(C(=O)C3CCC3)C2)ccn1 (stereo unspecified)	16.43
CC(C)CN1CCC2(CC1)CN(C(=O)C(C)C)C2	16.12
CCCOc1cc(C)ccc1NC(=O)N(C)Cc1cnn(C)c1	-31.72
O=C(Cc1ccc(F)cc1)NCCNS(=O)(=O)C1CCCC1	-36.61
CC(C)NC(=O)N1CC(=O)c2sc(Nc3ccc(C#N)cc3)nc2C1	-42.69
CC1c2ncc(COc3cccnc3)n2CCN1C(=O)C1=CCCC1 (stereo unspecified)	-7.05
O=C(O)c1c(-c2ccoc2)ncc2c1CCN(C1CCOC1)C2 (stereo unspecified)	55.52
Cc1noc(C)c1CN1CCn2c(COC(C)C)nnc2C1	40.71
CCCN(Cc1ccc(C#N)cc1)Cc1nnsc1Cl	20.14
CC(C)(C)c1ccc(-n2ncc3c2CCCC3N)cc1 (stereo unspecified)	46.95
CCS(=O)(=O)CC(C)N(C)C(=O)NCCc1cccc(F)c1F (stereo unspecified)	-4.09
Cc1ncsc1CN(Cc1ccccc1)Cc1ncc[nH]1	-43.51

Compound	INHIBITION [%]
CCCOC(=O)C(C)Sc1nnnn1C1CCOCC1 (stereo unspecified)	71.4
Fc1ccc(CN2CCCC3(COCCN(Cc4c[nH]nn4)C3)C2)cc1 (stereo unspecified)	23.81
CCCn1nc2c(cc1=O)CN(Cc1nc(C)c(C)o1)CC2	44.43
O=S(=O)(C1CC1)N1CCC2(CN(c3ncccn3)C2)C1	-12.25
O=C(COc1cc(Cl)cc(Cl)c1)NCc1nncn1C1CC1	-13.8
CCc1ccc2c(C3CN(S(C)(=O)=O)C3)ncn2c1	28.81
COCc1cncc2c1CCN(Cc1cnn(C)c1)C2	53.98
CCOCCN1C[C@H](C(=O)Nc2cccnc2)[C@@H]2CCO[C@@H]2C1	8.18
Cc1ccc(C(=O)N2CCCCC2c2[nH]ncc2S(C)(=O)=O)cn1 (stereo unspecified)	19.75
CN(Cc1ccco1)C(=O)NCc1nnc2n1CCC2	-18.86
N#CCCn1nc(C(F)(F)F)c2c1CCC2	10.83
COc1ccc(CNCCn2c(C)nc3ccccc32)cc1O	-92.51
CS(=O)(=O)N1C[C@H]2CCCN(Cc3nccs3)[C@H]2C1	14.65
COCCOCC(=O)Nc1ccc(F)cc1C	52.74
O=C1CC(N(C(=O)c2ccc(F)c(F)c2)C2CC2)C(=O)N1 (stereo unspecified)	-20.51
c1ccc(CO[C@@H]2CC[C@H]3[C@H]2OCCN3Cc2ccsc2)nc1	22.62
O=C(c1cccc(OC2CCCC2)c1)N1CCCC(n2cncn2)C1 (stereo unspecified)	27.55
CN(C)C1CC2(CCN(C(=O)c3csnn3)CC2)c2ccccc21 (stereo unspecified)	24.51
Cc1ccc(NC(=O)N(C)C)c(C(=O)OCC(=O)NC(C)C(C)C)c1 (stereo unspecified)	20.34
COC(=O)CC1CSCCN1C(=O)CCc1c(C)nn(C)c1C (stereo unspecified)	26.7
CNS(=O)(=O)c1ccc(CNC(=O)Nc2cn[nH]c2)cc1	2.07
CCCn1ccnc1-c1nccn1CCC(N)=O	43.44

Compound	INHIBITION [%]
CCN1CC(C(=O)N(C)Cc2ccon2)CC1=O (stereo unspecified)	-26.32
CC(=O)N1N=C(c2cccs2)OC1C(=O)Nc1ccc(C(C)C)cc1 (stereo unspecified)	19.09
CC(C)Nc1cccc(CNC(=O)N2CCC(N3CC=CC3)C2)c1 (stereo unspecified)	58.34
Cc1nc(CNCc2ccc(OC34CCCN(CC3)C4)cc2)n[nH]1 (stereo unspecified)	-2.62
CCN(CC)S(=O)(=O)N1C[C@@H](O)[C@H](Oc2cccc(F)c2)C1	16.01
CCc1nnc(Nc2cc(C)nc(C3CCN(c4ccncn4)C3)n2)s1 (stereo unspecified)	37.36
CCOc1ccccc1NC(=O)CN(C)Cc1ccccc1Cl	55.73
c1nc2n(n1)CC(NCc1nc(-c3ccsc3)no1)CC2 (stereo unspecified)	-14.3
CC(C)Nc1ncccc1C(=O)NC1CC(=O)N(CC(F)(F)F)C1 (stereo unspecified)	16.87
O=C(NCc1nnc2ccccn12)N1CCc2sccc2C1	30.31
CC(=O)Nc1nc(C(=O)NCc2ccc(N3CCOC(C)C3)nc2)cs1 (stereo unspecified)	13.36
CCN(Cc1ccccc1)C(=O)CN1CCCC(Cn2cncn2)C1 (stereo unspecified)	33.16
Nc1nccc(N2CCNC(C(=O)NCc3ccccn3)C2)n1 (stereo unspecified)	50.94
CCN(CCO)C(=O)C1CCC(=O)N(CCc2cccc(F)c2)C1 (stereo unspecified)	30.62
Cc1cc(CS(=O)(=O)c2ccccc2)no1	58.69
CC(C)c1nc(C2CCCN2Cc2nnc(C3CCC3)o2)no1 (stereo unspecified)	53.33
COc1cccc(C(=O)N2CCN(CC(O)c3ccccc3)CC2)c1 (stereo unspecified)	55.25
COC(=O)C(C)Sc1nnnn1C1CCOCC1 (stereo unspecified)	-53.55
